Screening results from PubChem BioAssay.
Shown are actives, neighbours in structure and some others; about 0.84% of the full set was active somewhere.
PPARg SRC-3 ag = PPARgamma agonists recruiting SRC-3 coactivator, primary screen, biochemical; biochemical PPARgamma/SRC-3 coactivator recruitment assay; activation, % at 8 µM; actives 0.26% (n = 200,000); AID 731, 2007; in the data active = activation above about 23%;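 note: 0% = DMSO and 100% = reference agonist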
PPARg SRC-2 ag = agonists of PPARg-SRC-2 recruitment, primary screen, biochemical, HTS | Peroxisome proliferator-activated receptor gamma (Homo sapiens), P37231 | PPARgamma LBD-SRC-2 recruitment | activation, % at 8 µM | actives 0.34% (n = 200,000) | AID 1032, 2008;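 note: 0% = vehicle and 100% = reference agonist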
TR-FRET SRC-2 ct = TR-FRET signal artefacts, primary screen, artefact control for PPARgamma SRC-2 agonist project, biochemical. TR-FRET artefact counter-screen; hits give high values. TR-FRET ratio at 8 µM. actives 0.4% (n = 200,000). AID 1049, 2008; in the data active = TR-FRET ratio above about 2000
SRC3 TRFRET art = TR-FRET detection interference compounds, artefact control for PPARgamma SRC-3 recruitment agonists, biochemical, TR-FRET ratio. TR-FRET ratio at 8 µM. TR-FRET artefact counter-screen, PPARgamma/SRC-3 format; hits give high values. actives 0.39% (n = 99,000); in the data active = TR-FRET ratio above about 2000
SRC1 TRFRET art = TR-FRET detection interference compounds, primary screen, artefact control for PPARgamma SRC-1 recruitment agonists, biochemical, TR-FRET emission ratio; TR-FRET ratio at 8 µM; TR-FRET detection artefact counter-screen; hits give high values; actives 0.34% (n = 99,000); in the data active = TR-FRET ratio above about 2300
PPARg SRC1 recr = PPARgamma agonists recruiting SRC-1 coactivator, primary screen, biochemical | Peroxisome proliferator-activated receptor gamma (Homo sapiens), P37231 | PPARgamma-SRC-1 coactivator recruitment biochemical assay | activation, % at 8 µM | actives 0.41% (n = 200,000); in the data active = activation above about 19%;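 note: 0% = DMSO and 100% = reference agonist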
PPARg SRC2 conf = agonists of PPARgamma SRC-2 coactivator recruitment, confirmation, biochemical, HTS; shares compounds with PPARg SRC-3 ag; biochemical SRC-2 recruitment by PPARgamma; activation, % at 8 µM; actives 52% (n = 790); AID 1297, 2008;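 note: 0% = vehicle alone and 100% = reference agonist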
PPARg SRC1 ag = PPARgamma agonists recruiting SRC-1 coactivator, confirmation, biochemical | shares compounds with PPARg SRC-3 ag | PPARgamma–SRC-1 coactivator recruitment biochemical assay | activation, % at 8 µM | actives 43% (n = 790) | AID 1300, 2008; in the data active = activation above about 20%;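 note: 0% = vehicle wells and 100% = reference agonist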
PPARg SRC3 ag = PPARgamma-driven SRC-3 coactivator recruitment agonists, confirmation, biochemical; activation, % at 8 µM; actives 29% (n = 790); shares compounds with PPARg SRC-3 ag; AID 1301, 2008; biochemical PPARgamma-SRC-3 coactivator recruitment, agonist mode; in the data active = activation above about 24%;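 note: 0% = vehicle wells and 100% = reference agonist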
Target sequence (P37231 whole entry, looked up): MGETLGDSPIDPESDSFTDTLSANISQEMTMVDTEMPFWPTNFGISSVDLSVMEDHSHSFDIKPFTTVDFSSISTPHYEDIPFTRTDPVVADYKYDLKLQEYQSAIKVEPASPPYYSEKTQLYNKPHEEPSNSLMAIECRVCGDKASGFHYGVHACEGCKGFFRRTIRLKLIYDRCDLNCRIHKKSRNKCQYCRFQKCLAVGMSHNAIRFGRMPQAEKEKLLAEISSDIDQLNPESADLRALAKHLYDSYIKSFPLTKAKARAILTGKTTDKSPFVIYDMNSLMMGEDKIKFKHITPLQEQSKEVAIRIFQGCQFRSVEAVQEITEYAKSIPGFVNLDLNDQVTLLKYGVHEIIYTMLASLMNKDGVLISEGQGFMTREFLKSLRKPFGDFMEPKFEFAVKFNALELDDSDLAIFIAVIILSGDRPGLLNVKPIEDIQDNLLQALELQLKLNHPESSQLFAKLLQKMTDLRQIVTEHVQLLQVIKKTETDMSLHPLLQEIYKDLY
Target sequence (Q9Y6Q9 whole entry, looked up): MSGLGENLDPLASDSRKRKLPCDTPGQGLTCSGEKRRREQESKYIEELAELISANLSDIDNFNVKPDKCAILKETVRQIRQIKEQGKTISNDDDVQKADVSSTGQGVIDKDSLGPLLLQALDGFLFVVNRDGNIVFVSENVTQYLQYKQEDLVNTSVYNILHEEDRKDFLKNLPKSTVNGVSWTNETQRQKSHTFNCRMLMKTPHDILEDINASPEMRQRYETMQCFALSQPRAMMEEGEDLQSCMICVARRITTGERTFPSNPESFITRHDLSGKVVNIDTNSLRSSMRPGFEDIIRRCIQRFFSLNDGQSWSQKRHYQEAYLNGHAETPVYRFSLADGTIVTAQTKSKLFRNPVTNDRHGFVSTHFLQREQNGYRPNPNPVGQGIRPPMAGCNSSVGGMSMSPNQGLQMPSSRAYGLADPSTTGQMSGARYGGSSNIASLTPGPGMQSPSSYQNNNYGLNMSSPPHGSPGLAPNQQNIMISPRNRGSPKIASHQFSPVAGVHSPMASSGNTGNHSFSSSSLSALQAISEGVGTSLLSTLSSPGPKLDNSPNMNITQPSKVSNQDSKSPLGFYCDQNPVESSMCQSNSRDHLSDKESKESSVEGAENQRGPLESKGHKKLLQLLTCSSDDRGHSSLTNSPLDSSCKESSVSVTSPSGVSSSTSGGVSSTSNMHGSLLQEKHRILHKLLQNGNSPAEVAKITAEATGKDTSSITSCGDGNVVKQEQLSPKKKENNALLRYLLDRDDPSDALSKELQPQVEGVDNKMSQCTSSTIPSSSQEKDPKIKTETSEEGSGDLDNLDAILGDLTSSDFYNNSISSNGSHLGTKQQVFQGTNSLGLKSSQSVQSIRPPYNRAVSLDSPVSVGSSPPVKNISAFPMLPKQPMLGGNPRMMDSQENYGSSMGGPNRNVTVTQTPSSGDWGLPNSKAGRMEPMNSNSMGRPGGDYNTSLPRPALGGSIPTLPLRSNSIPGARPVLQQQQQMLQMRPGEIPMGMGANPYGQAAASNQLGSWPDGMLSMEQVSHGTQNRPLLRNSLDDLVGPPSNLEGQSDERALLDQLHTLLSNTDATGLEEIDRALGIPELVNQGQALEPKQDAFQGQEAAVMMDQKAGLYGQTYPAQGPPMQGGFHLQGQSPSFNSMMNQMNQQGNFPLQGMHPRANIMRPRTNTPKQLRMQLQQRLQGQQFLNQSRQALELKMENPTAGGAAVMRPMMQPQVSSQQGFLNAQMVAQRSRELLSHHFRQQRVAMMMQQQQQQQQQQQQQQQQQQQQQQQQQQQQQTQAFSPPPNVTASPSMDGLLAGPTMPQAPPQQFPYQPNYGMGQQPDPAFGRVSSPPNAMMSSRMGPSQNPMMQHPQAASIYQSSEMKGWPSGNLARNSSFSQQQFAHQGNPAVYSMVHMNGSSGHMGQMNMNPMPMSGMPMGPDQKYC
Starred values were filed as active, the others as inactive; · = not tested or not shown. Cut-off read from the data, not from the text of the source, unless noted: active = activation above about 22%; inactive = the rest.

SMILES	PPARg SRC-3 ag	PPARg SRC-2 ag	TR-FRET SRC-2 ct	SRC3 TRFRET art	SRC1 TRFRET art	PPARg SRC1 recr	PPARg SRC2 conf	PPARg SRC1 ag	PPARg SRC3 ag
O=c1[nH]c2sc3c(c2c(=O)n1Cc1ccccc1)CCC3	-0.8	10.4	1537	·	·	-0.9	·	·	·
CC1N(C)c2cccc3cccc(c23)N1C	11.2	25.0*	1457	·	·	13.2	24.2*	17.0	12.7
Cc1cc(C(=O)NCCC(c2ccccc2)c2ccccc2)c(C)o1	-9.2	-5.8	1326	·	·	-4.7	·	·	·
CCn1c(SCC(=O)Nc2cc3oc4ccccc4c3cc2OC)nnc1-c1cccs1	11.6	25.9*	1548	·	·	5.4	4.8	0.0	2.2
COC(=O)c1c(Cl)c2n3ccccc3c(C)c(-c3ccccc3)c-2c1C(=O)OC	11.0	24.2*	2016*	2198*	2328*	18.2	0.7	3.4	2.5
CCc1nnc(NS(=O)(=O)c2ccc(N/C=C\C(=O)c3cccc4ccccc34)cc2)s1	48.0*	23.8*	1761	1728	1902	23.2*	22.8*	22.2*	41.2*
CCOc1ccc(NC(=O)Nc2cc(-c3ccccc3)sc2C(=O)OC)cc1	-0.7	1.4	1494	1594	1837	4.9	·	·	·
CCn1c(O)c(/C=C2\C=Nc3ccccc32)sc1=Nc1ccccc1	6.4	4.5	1406	·	·	1.2	·	·	·
COc1ccc(NC(=O)NC2CCCCC2C)cc1 (stereo not given)	5.8	7.9	1618	1509	1989	-8.1	·	·	·
CNc1cnn(-c2ccc(C)cc2)c(=O)c1Cl	9.0	-1.8	1515	·	·	-4.5	·	·	·
O=C(Cc1cccs1)NCCSc1c(-c2ccc(Cl)cc2)[nH]c2ccccc12	54.3*	19.6	5424*	7221*	3752*	28.4*	25.7*	31.8*	40.8*
O=[N+]([O-])c1cc(Br)c(O)c(C=Nc2ccc(N3CCOCC3)cc2)c1	45.4*	64.4*	2845*	2532*	2849*	61.2*	11.4	15.7	8.6
O=C1N=c2ccccc2=C1c1sc(=S)n(NC(=O)c2cccc(O)c2)c1O	14.3	11.5	1790	2060*	2026	21.8*	35.1*	26.6*	22.4
CN(Cc1nc(Cc2cccc(F)c2)no1)CC1CCOCC1	5.3	2.5	1494	1492	1805	5.6	·	·	·
NC1=NC2CS(=O)(=O)CC2S1 (stereo not given)	4.6	7.1	1607	1504	1902	1.1	·	·	·
COc1cc(C(=S)N2CCN(c3ccccc3Cl)CC2)cc(O)c1O	-1.0	6.8	1646	1530	1684	10.8	·	·	·
CCn1c(=O)cc(SCC(=O)Nc2cccc(SC)c2)c2ccccc21	46.5*	42.4*	2529*	·	·	35.1*	44.0*	27.7*	27.9*
S=c1[nH]cnc2sc(-c3ccccc3)cc12	30.1*	51.7*	2602*	2631*	3261*	46.4*	33.0*	22.2*	20.7
O=C(O)c1cc(-c2ccc(Cl)s2)nc2ccccc12	21.9	38.9*	2455*	2388*	3037*	37.2*	49.9*	35.0*	32.9*
Cc1ccc(-c2cn(-c3ccccc3)c(SCC(=O)NC3CCS(=O)(=O)C3)n2)cc1C (stereo not given)	-0.1	-1.8	1596	1627	1801	1.2	·	·	·
COc1ccc(/C=N/OCC(=O)Nc2ccc3c(c2)OCO3)c(OC)c1	4.1	10.3	1682	1514	1680	6.5	·	·	·
CCOc1nc(-c2ccccc2)ccc1-c1noc(-c2ccncc2)n1	2.1	0.3	1670	1406	1933	-3.5	·	·	·
CCOC(=O)c1c(NC(=O)CSc2nnc(-c3ccc(C)cc3)o2)sc(C(C)=O)c1C	3.0	-4.2	1483	·	·	8.7	·	·	·
Cc1ccc(C=Nc2ccc(N(C)C)cc2)o1	101.9*	101.6*	3126*	·	·	65.2*	1.3	-3.2	-0.9
Cc1ccc(C)c(N2CCN(C(=O)c3ccc(Cn4c(=S)[nH]c5ccc(N6CCOCC6)cc5c4=O)cc3)CC2)c1	28.1*	17.4	3479*	3971*	4039*	26.0*	7.0	3.3	6.3
SMILES	PPARg SRC-3 ag	PPARg SRC-2 ag	TR-FRET SRC-2 ct	SRC3 TRFRET art	SRC1 TRFRET art	PPARg SRC1 recr	PPARg SRC2 conf	PPARg SRC1 ag	PPARg SRC3 ag
O=C(CSc1ncnc2c1oc1ccccc12)OCc1ccccc1	41.8*	55.2*	2399*	·	·	45.8*	40.6*	34.3*	28.8*
CCOC(=O)N1CCC(NC(=O)CSc2cc(=O)n(CC)c3ccccc23)CC1	44.5*	48.3*	2762*	·	·	55.2*	37.9*	26.9*	24.6*
Oc1cc2ccccc2cc1-c1n[nH]c(=S)n1Cc1ccco1	16.4	4.8	1822	1823	2134	21.5*	7.5	12.3	10.5
CCC(=O)Nc1cc(C(C)(C)C)ccc1C(C)=O	5.5	-1.6	1560	1815	1873	2.0	·	·	·
COc1ccc(-c2nc(SCC(=O)NC3CCCC3)c(-c3ccc(OC)cc3)[nH]2)cc1	10.5	24.0*	1685	1994	1827	6.7	1.2	2.2	-0.6
CC(=O)Nc1ccc(NC(=O)CC2Nc3cccc4cccc(c34)NC2=O)cc1 (stereo not given)	25.8*	10.5	1572	·	·	6.0	9.6	12.4	7.0
Cc1c(Nc2scc(-c3ccccc3)[n+]2-c2ccccc2)c(=O)n(-c2ccccc2)n1C	-4.6	-4.3	1361	1624	1586	-2.2	·	·	·
C=CCNC(=O)CSCc1ccc(Br)cc1	0.8	-2.0	1429	1490	1699	-6.1	·	·	·
O=C(O)c1cc(-c2cccnc2)nc2ccc(Br)cc12	12.9	15.8	1853	2133*	2326*	24.9*	13.9	6.0	10.1
CCCCNC(=O)C1CCN(S(=O)(=O)N2CCOCC2)CC1	4.5	-8.9	1737	1590	1968	14.8	·	·	·
O=C(Nn1c(O)c(C=C2N=c3ccccc3=N2)sc1=S)c1cccc(Cl)c1	27.4*	15.4	1764	·	·	15.0	23.0*	15.4	10.4
[O-][N+]1=c2ccc(Nc3ccccc3)cc2=NC12CCCCC2	27.6*	16.0	1710	·	·	23.7*	21.9*	13.5	10.2
